GLP1R ag = qHTS of GLP-1 Receptor Agonists. HEK293 GLP-1R CRE-luciferase, luminescence, 4-6 h; cells express a hypersensitive GLP-1R form. Potency, µM (top dose mostly 45.6 µM), inactives show top-dose activation, most hits filed as activators. hit rate 0.007% among 380,000. AID 624172, 2012; further: % of control where 0% means no effect
GLP1R cytotox = qHTS of GLP-1 Receptor Inverse Agonists: Cytotox Screen. HEK293 cAMP-luciferase reporter cells, luminescence, 24 h. Potency, µM (top dose mostly 38.3 µM), for the others: top-dose activity change, negative = inhibition, actives largely listed as inhibitors. hit rate 0.13% among 410,000. AID 624418, 2012;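 further: loss of luciferase light is scored as toxicity; on the % scale 0 is the no-effect control and ±100 the full control effect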
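Cells in DMEM/10% Nu serum/1% pen-strep, 1536-well format. Pre-incubated 12 h, dosed with 23 nL compound, incubated a further 24 h. Luciferase detection, 12 min at room temp, luminescence.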
PTHR1 agonist = qHTS for PTHR1 Agonists: Primary Screen; Parathyroid hormone/parathyroid hormone-related peptide receptor (Homo sapiens), Q03431; HEK293 GP2 PTHR1 cells, GloSensor cAMP luminescence, 1 h; Potency, µM (top dose mostly 115 µM), inactives show at the highest dose activation, actives largely listed as activators; hit rate 0.075% among 410,000; AID 743266, 2014; further: nearly all actives have a fitted effect of over 55% in size
Target sequence (Q03431 whole entry, looked up): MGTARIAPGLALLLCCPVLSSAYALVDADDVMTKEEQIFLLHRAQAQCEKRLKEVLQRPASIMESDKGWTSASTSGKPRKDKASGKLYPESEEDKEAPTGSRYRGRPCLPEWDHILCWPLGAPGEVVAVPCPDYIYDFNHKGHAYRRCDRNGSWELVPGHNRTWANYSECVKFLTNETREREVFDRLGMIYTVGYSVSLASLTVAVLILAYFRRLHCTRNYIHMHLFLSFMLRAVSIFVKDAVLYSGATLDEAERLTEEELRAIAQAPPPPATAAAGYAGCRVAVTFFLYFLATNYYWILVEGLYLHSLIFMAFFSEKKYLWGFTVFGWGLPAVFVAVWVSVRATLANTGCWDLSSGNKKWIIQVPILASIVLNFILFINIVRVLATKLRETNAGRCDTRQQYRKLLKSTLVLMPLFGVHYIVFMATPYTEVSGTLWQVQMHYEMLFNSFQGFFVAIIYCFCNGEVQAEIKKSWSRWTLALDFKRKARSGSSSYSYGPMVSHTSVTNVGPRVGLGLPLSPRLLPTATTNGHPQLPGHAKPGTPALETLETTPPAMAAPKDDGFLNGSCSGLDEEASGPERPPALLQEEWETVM
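HEK-293-derived GP2 cells expressing PTHR1 and a GloSensor cAMP reporter, 3,000/well, plated overnight, given luciferin plus IBMX (each 0.5 mM as added) for 1 h at 37 °C, then compound for 1 h at 37 °C. Luminescence was read after 15 min at room temperature.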
GLP1R inv ag = qHTS of GLP-1 Receptor Inverse Agonists (Inhibition Mode). hit rate 1.6% among 410,000. Potency, µM (top dose mostly 38.3 µM), without a hit: top-dose activity change, negative = inhibition, hits mostly inhibitors. Glucagon-like peptide 1 receptor (Homo sapiens), P43220. HEK293 GLP-1R CRE-luciferase, luminescence, 24 h; GLP-1R form is constitutively active; further: on the % scale 0 is the no-effect control and ±100 the full control effect; nearly all actives have a fitted effect of over 55% in size
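Readout was luciferase luminescence, measured 12 min after detection reagent at room temperature. Beforehand, GLP-1R reporter HEK293 cells had sat 12 h, then received compounds for 24 hr at 37 deg C.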
An asterisk follows results filed as active; i = inactive; ? = inconclusive; . = not tested or not shown; [ ] = remark or other dose. Most compounds without a hit are left out; they make up all but 1.7% or so of the library. The call rests on the fitted dose curve; in most records, active means well fitted curve in the direction sought with a large enough effect; inconclusive means small, poorly fitted or top-dose-only effect, or another doubt; inactive means no such curve, though single readings can be large; an effect the other way counts as inactive or inconclusive. Potency means the concentration at half of the fitted maximal effect.

SMILES | GLP1R ag | GLP1R cytotox | PTHR1 agonist | GLP1R inv ag
COc1ccc(CCc2ccc3ccccc3n2)cc1 | 23% | -7% | -29% | 10µM*
CC(C)(C)NC(=O)NC(=O)COc1ccc(Br)cc1Br | 13% | -7% | -32% | 10µM*
CN1CCC(N(C)S(=O)(=O)c2ccc(NC(=O)COc3ccc(Br)cc3Cl)cc2)CC1 | -8% | ? | ? | 2µM*
CCOC(=O)c1ccc(N2CCN(c3ccccc3F)CC2)c(NC(=O)Nc2ccc(Cl)c(Cl)c2)c1 | . | -4% | i | 3%
COc1ccc(Cl)cc1C(=O)NCC(c1ccc(N(C)C)cc1)N1CCCC1 (centres undefined) | . | 2% | ? | 4%
CCOCCCNC(=O)c1cnc2sc(N3CCCCCC3)nn2c1=O | . | 8% | i | 7%
CCN(CC)S(=O)(=O)c1ccc2oc(SCc3ccc(F)cc3)nc2c1 | 7% | -1% | -22%[57.5 µM] | 11µM*
Cc1cccc(OCc2nnc(SCCC(=O)O)n2-c2ccccc2)c1 | -5% | 2% | i | 9%
Cc1cccc(-n2ncc(C(=O)N3CCN(Cc4ccccc4)CC3)c2C2CCN(C(=O)OC(C)(C)C)CC2)c1 | . | -8% | i | -21%
CC(Nc1nc(N2CCNCC2)nc2ccccc12)c1ccccc1 (centres undefined) | 0% | ? | -16% | 11µM*
Cc1ccc(OCCCCCCN2CCNCC2)cc1 | 14% | -25% | -22% | 2.2µM*
CCCCOc1ccccc1Cn1c(=O)oc2ccccc21 | -9% | -9% | -11%[57.5 µM] | 5.6µM*
CCN(CC)CCNC(=O)c1c(C)[nH]c(/C=C2\C(=O)Nc3ccc(F)cc32)c1C | -11% | . | . | .
CCc1ccccc1Nc1nc(-c2cccnc2)cs1 | -6% | -13% | -40% | 11µM*
COc1ccc(CNc2ccc3cc(S(=O)(=O)N4CCCCC4)ccc3n2)cc1 | . | -15% | i | ?
FC(F)(F)c1nc2ccccc2nc1N/N=C\c1ccccc1 | 2% | 8.9µM* | -5% | ?
CC1=CC(C)(C)NC(=S)N1c1ccc(C)c(C)c1 | 4% | 11µM* | 14% | 11µM*
Cc1nn(C)c2c1c(-c1ccccc1)cc(=O)n2Cc1ccccc1Cl | . | 18% | -57% | 11%
COc1ccc(OC)c(C(c2nnnn2C2CCCC2)N2CCN(c3ccc(F)cc3)CC2)c1 (centres undefined) | -2% | -12% | i | ?
CC(CCc1ccc2c(c1)OCO2)NN (centres undefined) | -7% | . | . | .
CCN(c1ccccc1)S(=O)(=O)c1cc(C(=O)Nc2ccc(Br)cc2)ccc1F | -5% | -5% | -96% | 2.5µM*
CCOC(=O)c1ccc(N/C(=N\S(=O)(=O)c2ccccc2C)c2ccccc2)cc1 | -1% | -17% | -5%[57.5 µM] | ?
CC1(C)Cc2c(cnn2-c2ccccc2)C(=O)/C1=N\NC(=O)c1ccccc1O | -12% | -27% | -27%[57.5 µM] | 11µM*
C=C1CC[C@H](O)C/C1=C/C=C1\CCC[C@]2(C)[C@@H]([C@H](C)CCCC(C)(C)O)CC[C@@H]12 | -5% | . | . | .
COc1ccc(-c2cc3nc(C)cc(N)n3n2)cc1 | -25% | 19% | -33% | 7.9µM*
SMILES | GLP1R ag | GLP1R cytotox | PTHR1 agonist | GLP1R inv ag
Cc1ccc(NC(=O)Cn2nc(C)n3cccc3c2=O)c(C)c1 | . | -5% | 19% | 19%
O=C(CCn1cccn1)Nc1ccc(Br)cc1F | . | 6% | i | 11%
CCCCN1C(=O)C(O)(CC(=O)c2ccc(C)cc2C)c2cc(Br)ccc21 (centres undefined) | . | -17% | i | 10µM*
CCC(C(=O)Nc1ccccc1F)n1nc(C)c2c(C)n(-c3ccccc3)nc2c1=O (centres undefined) | 5% | -20% | i | ?
O=C(Nc1cccc(S(=O)(=O)N2CCCCC2)c1)Nc1ccc(Cl)cc1Cl | 20% | ? | -25% | 3.5µM*
CC12CCC(C(=O)n3c1nc1ccccc13)C2(C)C (centres undefined) | 7% | 22% | ? | 1.6µM*

Screening results (PubChem)
